High-throughput results as filed in PubChem BioAssay.
uPA generation: qHTS for Inhibitors of Cell Surface uPA Generation; cell surface uPA generation assay, qHTS; 330,000 compounds, 0.31% hits; AID 540303, 2011; Potency, µM (doses to about 38.3 µM), usual class: inhibitors; active means well fitted inhibition curve with a large enough effect; inconclusive means small, poorly fitted or top-dose-only effect; inactive means no such curve, though single readings can be large or run the other way; tested in mouse RAW 264.7 cells; further: nearly all actives have a fitted effect of over 55% in size
12-LOX inh: Primary qHTS assay for inhibitors of human arachidonate 12S-lipoxygenase (ALOX12): Round 2; 580,000 compounds, 1.1% hits; purified 12hLO, xylenol orange hydroperoxide absorbance; Polyunsaturated fatty acid lipoxygenase ALOX12 (Homo sapiens), P18054; Potency, µM (series often up to 108 µM), most hits filed as inhibitors
Target sequence (P18054 whole entry, looked up): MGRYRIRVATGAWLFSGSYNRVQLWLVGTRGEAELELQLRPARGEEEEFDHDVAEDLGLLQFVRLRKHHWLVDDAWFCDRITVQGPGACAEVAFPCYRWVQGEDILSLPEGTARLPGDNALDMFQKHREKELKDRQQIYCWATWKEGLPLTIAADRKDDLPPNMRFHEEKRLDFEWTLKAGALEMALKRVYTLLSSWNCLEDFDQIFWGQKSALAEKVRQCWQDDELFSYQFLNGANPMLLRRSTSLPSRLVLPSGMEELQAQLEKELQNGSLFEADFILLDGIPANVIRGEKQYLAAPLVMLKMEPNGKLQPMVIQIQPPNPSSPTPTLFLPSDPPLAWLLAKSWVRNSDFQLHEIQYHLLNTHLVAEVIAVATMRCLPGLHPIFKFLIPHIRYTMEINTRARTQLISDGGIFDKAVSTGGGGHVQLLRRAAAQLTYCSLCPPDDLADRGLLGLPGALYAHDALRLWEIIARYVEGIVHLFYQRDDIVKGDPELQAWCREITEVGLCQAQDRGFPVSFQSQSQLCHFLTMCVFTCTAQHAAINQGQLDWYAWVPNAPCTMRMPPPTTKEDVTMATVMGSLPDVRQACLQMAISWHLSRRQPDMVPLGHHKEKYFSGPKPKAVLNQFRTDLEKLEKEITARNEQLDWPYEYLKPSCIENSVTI
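Purified human 12hLO at 150 nM in 25 mM Hepes, 0.01% Triton X-100, pH 7.0, preincubated 15 min at room temperature with compound. Reaction started with 40 uM arachidonic acid, 30 min at room temperature. Hydroperoxide measured by Fe-xylenol orange, 573/405 nm absorbance ratio.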
Integrin act MD: qHTS for Activators of Integrin-Mediated Alleviation for Muscular Dystrophy | AID 624291, 2012 | Potency, µM (top dose mostly 38.3 µM), usual class: activators | alpha7betagal myoblasts, beta-gal FDG fluorescence, 48 h | 350,000 compounds, 0.064% hits; further: nearly all actives have a fitted effect of over 60% in size
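Alpha7betagal+/- myoblasts (passage 13) were plated 16-24 hr, then exposed to compounds (1:260 dilution of DMSO stock) for 48 hours at 37C. After MPER lysis, β-galactosidase reporter activity was read as FDG fluorescence (ex 480/em 540) after 30 minutes.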
Nrf2 ARE act: qHTS of Nrf2 Activators | AREc32 ARE-luciferase reporter (MCF7-derived line), luminescence, 24 h | Potency, µM (series often up to 46.1 µM), most hits filed as activators | 410,000 compounds, 0.31% hits; further: nearly all actives have a fitted effect of over 65% in size
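Reporter line AREc32 (ARE-Fluc), seeded overnight in OPTI-MEM with 5% FBS; compound pin-transferred, 24 hr at 37 deg C, 5% CO2; luminescent read-out.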
IL2 activator: qHTS of IL-2 Activators | IL-2 activation reporter assay, cell-based qHTS; stimulated with anti-CD3/CD4/CD28 beads; in transgenic mouse T cells | activation, % (series mostly up to about 46 µM) | 360,000 compounds, 0.065% hits | AID 652025, 2013; in the data active means activation above about 50%; inconclusive means mostly about 30% to 49%
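Unstimulated transgenic mouse T cells, 750 per well, received compound and, after 60 minutes, anti-CD3/anti-CD4 bead plus anti-CD28 stimulation. EGFP and DsRed were quantified after 18 hours.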
Hits are given with their value; i = inactive; ? = inconclusive; nt = not tested or not shown; [ ] = another dose, or the depositor's remark. Hits are enriched below; roughly 1.5% of the tested compounds scored in any of these assays. Unless noted, the call rests on the fitted dose curve; in most records, active means well fitted curve in the direction sought with a large enough effect; inconclusive means small, poorly fitted or top-dose-only effect, or another doubt; inactive means no such curve, though single readings can be large; an effect the other way counts as inactive or inconclusive.

SMILES | uPA generation | 12-LOX inh | Integrin act MD | Nrf2 ARE act | IL2 activator
Cc1ccc(S(=O)(=O)N2[C@@H](c3ccc(C(C)(C)C)cc3)C(C(=O)O)=CC[C@H]2c2ccc(Cl)c(Cl)c2)cc1 | i | 35µM | i | i | i
CCCC1=NN(c2ccc([N+](=O)[O-])cc2)C(=O)/C1=C\N(C)C | i | 45µM | i | i[9.22 µM] | i
CCCC(/C=C/c1ccc(OC(C)=O)cc1)=C1/c2ccccc2C(=O)N1c1ccccc1 | i | ? | i | 11µM | i
O=C(N/N=C/C(Br)=C/c1ccccc1)c1n[nH]c2c1CCC2 | ? | nt | i | 22.4µM | i
CCNc1c(NC(=O)Nc2ccccc2OCC)c(=O)oc2ccccc12 | nt | i | nt | nt | nt
CC(C)n1c(SCC(=O)NCc2cccs2)nnc1-c1ccc2c(c1)OCCCO2 | nt | i | nt | nt | nt
Cc1cc(/C=C2\SC(=S)NC2=O)c(C)n1-c1cccc(O)c1 | i | 40µM | ? | i | i
O=c1oc2ccccc2cc1-c1nc(-c2cccs2)cs1 | nt | i | i | 2.5µM | i
Cc1nc2ccccn2c1-c1ccnc(=S)[nH]1 | i | 15.8µM | i | i | i
CCCCN(CC)C(=O)c1ccc(-c2ccccc2)cc1 | i | i | i | i | i
Cc1cc(Br)ccc1OCCNCc1ccccc1 | i | 6.3µM | i | i | i
c1ccn2c(c1)nc1c2nc2ccccn21 | nt | i | i | i | i
S=C(Nc1ccccn1)c1ccccn1 | i | 4.5µM | i | ? | i
CN1CC(=O)N(C2CCNCC2)Cc2c(NCCc3cccc(F)c3)ncnc21 | nt | 17.8µM | nt | nt | nt
Cc1ccc(C(=O)/C=C\Nc2ccc(C)c(C)c2)cc1 | i | i | i | i | i
COC(=O)c1sc(-c2cccs2)cc1N | i | ? | i | 8.9µM | i
Cc1ccc(Cc2c(-c3ccc(Br)cc3)nc3cc(C)ccn23)cc1 | nt | ? | i | i | i
COCc1ccc(C(=O)NCC(C)c2ccccc2)cc1 (configuration not stated) | nt | i | nt | nt | nt
COC(=O)c1cn(CC(=O)Nc2ccc(C)c(C)c2)c2ccccc12 | nt | i | nt | nt | nt
NC(=O)c1ccsc1NC(=O)c1cccs1 | i | i | i | ? | i
CC(Nc1nc(-c2ccncc2)nc2ccccc12)c1ccc2c(c1)OCO2 (configuration not stated) | nt | i | nt | nt | nt
Cc1noc(-c2ccc3c(c2)OCO3)c1C(=O)NCCSCc1ccccc1 | nt | 20µM | nt | nt | nt
CN(C)C(=S)Nc1ccc([N+](=O)[O-])cc1 | i | i | i | i | i
COc1ccc(S(=O)(=O)/N=C2/NC(=O)/C(=C\c3ccco3)S2)cc1 | i | 39.8µM | i | i | i
CN(Cc1ccc(-c2ccc(Cl)cc2)o1)C(=O)CSc1nnc(C2CC2)n1Cc1ccco1 | nt | 16µM | nt | nt | nt
SMILES | uPA generation | 12-LOX inh | Integrin act MD | Nrf2 ARE act | IL2 activator
COc1ccc(Nc2nc(-c3ccccc3F)nc3ccccc23)cc1OC | ? | ? | i | i | i
CCCCCc1ccc(OCCCC[n+]2ccccc2)c(CCCCC)c1 | i | nt | i | i | i
O=C(NCC(=O)N1CCCN(S(=O)(=O)c2ccc(F)cc2)CC1)NCc1ccccc1 | nt | i | nt | nt | nt
COc1ccccc1N1CCN(CCN2C(=O)C3CCCCN3C2=O)CC1 (configuration not stated) | i | 13µM | i | i | i
COc1ccc(CCNC(=S)Nc2ccc(OC)cc2)cc1 | i | ? | i | i | i
O=C(O)CCc1ccc(-c2ccc(Cl)cc2)o1 | i | ? | i[7.66 µM] | ? | i
Cc1ccc(NC(=S)NNc2ccc([N+](=O)[O-])cc2S(=O)(=O)Nc2ccccc2C(=O)O)cc1C | i | 10µM | i | ? | i
Cc1ccc(NC(=O)NCc2ccc3c(c2)OCO3)c(C)c1 | i | i | i | i | i
COc1ccc(Nc2nc(-c3ccccc3O)nc3ccccc23)cc1 | i | i | i | i | i
O=C1C(Cl)=C(NCCc2ccccc2)C(=O)c2ccccc21 | i | 4µM | i | ? | i
Cc1cccc(NC(=O)CSc2nc3cc([N+](=O)[O-])ccc3o2)c1 | nt | 31.6µM | nt | nt | nt
O=C(Cc1ccc(Cl)cc1)N1CCN(c2ccccc2O)CC1 | nt | 31.6µM | nt | nt | nt
Cc1ccc(/C=C/C(=O)N2CCN(S(=O)(=O)c3ccc(C)c(C)c3)CC2)o1 | i | 17.8µM | i | i[9.22 µM] | i
CCCCNC(=S)N/N=C/C1=CCC2CC1C2(C)C (configuration not stated) | i | ? | i | i | i
Cn1c(=O)c2c(nc(N3CCC(C(N)=O)CC3)n2Cc2ccccc2)n(C)c1=O | nt | i | nt | nt | nt
CC(C)N(CCO)C(=O)CCc1nnc(CCCc2ccccc2)o1 | i | i | 12.6µM | i | i
Cc1ccc(-c2cc(C(=O)O)c3cccc(C)c3n2)s1 | nt | 11µM | nt | nt | nt
Cc1ccc(S(=O)(=O)N(Cc2ccco2)Cc2ccco2)cc1 | nt | i | nt | nt | nt
CCOc1ccc(/C=C/C(=O)c2cc(Br)ccc(=O)c2O)cc1 | i | 28.2µM | i | i | i
O=C(NCC1CCOCC1)c1cc(COc2ccc(F)cc2F)on1 | i | i | i | i | i
O=C(CCCc1ccccc1)N1CCN(C2CCN(Cc3cccnc3)C2=O)CC1 (configuration not stated) | nt | i | nt | nt | nt
O=C1C(=C(I)I)c2ccccc2-c2ccccc21 | i | 5.62µM | i | i | i
CC(=O)Nc1ccc(C(=O)c2ccccc2)cc1 | i | i | i | i | i
CC(C)CCN1CC(CN[S+](=O)([O-])c2ccccc2)C2(C1)CN(c1ccccc1)C2 (configuration not stated) | nt | i | nt | nt | nt
COc1ccc(C(=O)N[C@@H]2C(=O)Nc3c(c(C)nn3C)[C@H]2c2ccc(C)cc2)cc1OC | nt | i | nt | nt | nt
Cc1ccc(-c2cc(C(=O)NCc3ccco3)c3ccccc3n2)o1 | i | i | i | i | i
COc1ccc2noc3c2c1C(=O)c1ccccc1-3 | 10µM | i | i | i | i
